For four compounds, outcome and protection results are on record in PubChem BioAssay.

Records with an inconclusive call do not appear. For some of these results: Potency and affinity values are given separately. Activity calls are given as the source filed them. Unless noted, the rule behind the calls is not given here.

Assay [1] addresses Calcium-dependent protein kinase 1 (Plasmodium falciparum (isolate 3D7)) (UniProt P62344). Nature of the assay: PfCDPK1 kinase inhibitors, biochemical, TCAMS library (AID 1159585; cut-off not given, nearly all actives have IC50 up to about 0.98 µM;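 note: inhibitors leave more ATP so luminescence rises with inhibition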). The following applies: recombinant PfCDPK1, Kinase-Glo ATP depletion luminescence. Background: In Kinase-Glo more light means more ATP remaining.
The target in assay [2] is Plasmodium falciparum protein kinase 6 (PK6, PF3D7_1337100) (UniProt Q8IDW1). Nature of the assay: PfPK6 kinase inhibitors, biochemical, TCAMS library (AID 1159586). The following applies: recombinant PfPK6, Kinase-Glo ATP depletion luminescence.
Assay [3] addresses Protein kinase 7 (PK7), Plasmodium falciparum 3D7 (PF3D7_0213400) (UniProt Q7YTF7). Nature of the assay: inhibition of Plasmodium PK7 catalytic activity – biochemical, TCAMS antimalarial set, Kinase-Glo luminescence (AID 1159587). The following applies: recombinant PfPK7, Kinase-Glo ATP depletion luminescence.
In assay [4] the target is Calcium-dependent protein kinase 4 (Plasmodium falciparum (isolate 3D7)) (UniProt Q8IBS5). Nature of the assay: PfCDPK4 kinase inhibitors, biochemical, TCAMS library (AID 1159588; cut-off not given, nearly all actives have IC50 up to about 0.91 µM). The following applies: recombinant PfCDPK4, Kinase-Glo ATP depletion luminescence.
Assay [5] is described as follows: glutamate excitotoxicity neuroprotectants – cell-based, TUNEL DNA degradation staining, MNGlu (AID 1594). The conditions noted are these: motor neurons, glutamate-induced death, at 1 µM, hits give high values.

Sequence of Protein kinase 7 (PK7), Plasmodium falciparum 3D7 (PF3D7_0213400) (Q7YTF7 1-343): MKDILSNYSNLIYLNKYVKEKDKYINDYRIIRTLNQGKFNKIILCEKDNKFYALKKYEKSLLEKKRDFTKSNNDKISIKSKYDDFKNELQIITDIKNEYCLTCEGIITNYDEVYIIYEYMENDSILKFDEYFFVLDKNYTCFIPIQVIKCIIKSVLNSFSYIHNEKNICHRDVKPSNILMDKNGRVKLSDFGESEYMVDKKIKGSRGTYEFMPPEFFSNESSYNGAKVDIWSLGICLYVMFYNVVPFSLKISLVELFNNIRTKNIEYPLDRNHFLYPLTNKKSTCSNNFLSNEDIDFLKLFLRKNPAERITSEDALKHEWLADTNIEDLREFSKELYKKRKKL
Sequence of Calcium-dependent protein kinase 4 (Plasmodium falciparum (isolate 3D7)) (Q8IBS5 whole entry, looked up): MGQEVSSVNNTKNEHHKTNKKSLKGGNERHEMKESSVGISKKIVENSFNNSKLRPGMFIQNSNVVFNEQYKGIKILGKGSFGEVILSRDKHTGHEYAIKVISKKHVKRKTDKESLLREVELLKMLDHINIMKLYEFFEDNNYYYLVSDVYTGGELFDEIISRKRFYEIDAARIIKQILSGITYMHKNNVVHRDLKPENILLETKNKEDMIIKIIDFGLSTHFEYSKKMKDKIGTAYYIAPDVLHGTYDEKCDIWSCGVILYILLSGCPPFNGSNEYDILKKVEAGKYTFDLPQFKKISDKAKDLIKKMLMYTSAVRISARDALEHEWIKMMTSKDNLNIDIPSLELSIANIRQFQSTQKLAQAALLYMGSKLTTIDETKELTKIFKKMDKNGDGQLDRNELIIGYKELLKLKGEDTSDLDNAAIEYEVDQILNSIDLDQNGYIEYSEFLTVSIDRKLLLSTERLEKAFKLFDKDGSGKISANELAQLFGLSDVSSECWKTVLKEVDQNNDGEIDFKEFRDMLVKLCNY
Sequence of Calcium-dependent protein kinase 1 (Plasmodium falciparum (isolate 3D7)) (P62344 whole entry, looked up): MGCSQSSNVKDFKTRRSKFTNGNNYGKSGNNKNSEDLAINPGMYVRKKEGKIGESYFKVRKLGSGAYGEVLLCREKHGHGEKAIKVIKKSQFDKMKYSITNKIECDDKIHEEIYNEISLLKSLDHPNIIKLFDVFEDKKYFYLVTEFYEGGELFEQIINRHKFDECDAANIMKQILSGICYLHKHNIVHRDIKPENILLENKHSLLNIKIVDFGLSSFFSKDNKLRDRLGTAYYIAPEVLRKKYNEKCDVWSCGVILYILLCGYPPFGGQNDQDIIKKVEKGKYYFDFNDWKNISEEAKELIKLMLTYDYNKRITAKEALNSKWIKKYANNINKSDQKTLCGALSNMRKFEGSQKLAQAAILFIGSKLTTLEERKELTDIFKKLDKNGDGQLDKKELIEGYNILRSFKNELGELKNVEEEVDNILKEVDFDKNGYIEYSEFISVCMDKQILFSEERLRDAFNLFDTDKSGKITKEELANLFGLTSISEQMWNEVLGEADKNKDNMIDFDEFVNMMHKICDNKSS
Sequence of Plasmodium falciparum protein kinase 6 (PK6, PF3D7_1337100) (Q8IDW1 1-305): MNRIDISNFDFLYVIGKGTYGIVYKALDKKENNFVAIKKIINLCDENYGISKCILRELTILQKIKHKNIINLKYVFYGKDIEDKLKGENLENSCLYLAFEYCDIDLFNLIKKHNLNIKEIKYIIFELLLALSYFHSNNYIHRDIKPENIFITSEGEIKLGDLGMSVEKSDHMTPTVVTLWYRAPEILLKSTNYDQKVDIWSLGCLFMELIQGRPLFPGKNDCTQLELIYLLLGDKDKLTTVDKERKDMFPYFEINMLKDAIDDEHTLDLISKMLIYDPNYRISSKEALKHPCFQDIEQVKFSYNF

As for `CC[C@H]1CN2CCc3cc(OC)c(OC)cc3[C@@H]2C[C@@H]1C[C@H]1NCCc2cc(OC)c(OC)cc21`, the result in assay [1], in assay [2], in assay [3] and in assay [4] was inactive.
For `CCN(CC)CCCC(C)Nc1ccnc2cc(Cl)ccc12` (stereo not given), the result in assay [1], in assay [2], in assay [3] and in assay [4] was inactive.
On to `COC1=CC(=O)C[C@@H](C)[C@]12Oc1c(Cl)c(OC)cc(OC)c1C2=O`, for which, in assay [5], the protection is 17% (active).
Still for that read-out and setting: the result for `O=C(CCCN1CC=C(n2c(=O)[nH]c3ccccc32)CC1)c1ccc(F)cc1` reads 35% (active).
